# USP8 block = inhibitors of human USP8 deubiquitinase | Ubiquitin carboxyl-terminal hydrolase 8 (Homo sapiens), P40818 | purified USP8, Ub-rhodamine cleavage fluorescence, 30 min | inhibition, % at 20 µM | hit rate 4.2% among 47,000
# Target sequence (P40818 whole entry, looked up): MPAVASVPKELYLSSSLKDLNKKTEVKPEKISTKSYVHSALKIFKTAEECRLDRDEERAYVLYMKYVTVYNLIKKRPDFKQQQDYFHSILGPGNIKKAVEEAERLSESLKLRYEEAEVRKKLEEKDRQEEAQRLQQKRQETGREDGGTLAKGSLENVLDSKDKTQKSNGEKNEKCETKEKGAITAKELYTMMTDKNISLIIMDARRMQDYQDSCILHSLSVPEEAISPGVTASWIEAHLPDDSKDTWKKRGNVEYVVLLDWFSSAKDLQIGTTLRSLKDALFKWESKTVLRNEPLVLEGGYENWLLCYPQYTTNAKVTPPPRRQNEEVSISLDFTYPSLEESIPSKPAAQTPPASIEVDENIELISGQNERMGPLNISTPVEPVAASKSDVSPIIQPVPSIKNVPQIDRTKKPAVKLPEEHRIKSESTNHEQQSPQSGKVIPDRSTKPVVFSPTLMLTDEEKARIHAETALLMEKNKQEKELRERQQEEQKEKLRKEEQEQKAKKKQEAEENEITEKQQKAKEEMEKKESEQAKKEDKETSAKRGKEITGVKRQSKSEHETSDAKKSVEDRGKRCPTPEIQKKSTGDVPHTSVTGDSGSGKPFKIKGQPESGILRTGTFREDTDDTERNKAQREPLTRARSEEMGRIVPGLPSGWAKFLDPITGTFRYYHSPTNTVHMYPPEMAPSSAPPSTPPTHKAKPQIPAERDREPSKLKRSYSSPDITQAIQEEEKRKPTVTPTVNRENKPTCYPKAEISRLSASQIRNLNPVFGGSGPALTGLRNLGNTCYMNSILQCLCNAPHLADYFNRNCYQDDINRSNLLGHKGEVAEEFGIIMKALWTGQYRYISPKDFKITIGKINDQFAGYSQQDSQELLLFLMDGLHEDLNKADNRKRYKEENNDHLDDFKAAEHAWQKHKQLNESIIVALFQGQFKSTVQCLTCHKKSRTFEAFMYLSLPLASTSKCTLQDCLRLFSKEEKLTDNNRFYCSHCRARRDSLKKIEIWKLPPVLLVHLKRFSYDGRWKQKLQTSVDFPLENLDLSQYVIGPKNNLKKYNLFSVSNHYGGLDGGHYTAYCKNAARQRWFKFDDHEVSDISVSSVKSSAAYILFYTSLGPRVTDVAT
# USP28 block = inhibitors of human USP28 deubiquitinase; Ubiquitin carboxyl-terminal hydrolase 28 (Homo sapiens), Q96RU2; purified USP28, Ub-rhodamine cleavage fluorescence, 30 min; inhibition, % at 25 µM; hit rate 3% among 47,000
# USP30 block = inhibitors of human USP30 deubiquitinase; hit rate 5.3% among 47,000; inhibition, % at 25 µM; purified USP30, Ub-rhodamine cleavage fluorescence
# USP17 inh = inhibitors of human USP17 deubiquitinase; Ubiquitin carboxyl-terminal hydrolase 17-like protein 5 (Homo sapiens), A8MUK1; purified USP17, Ub-rhodamine cleavage fluorescence, 3 h; inhibition, % at 50 µM; hit rate 6.5% among 47,000
# A number is an active result; – = inactive; · = no result shown. In the library only some 14% were active in any assay of this set; here they are far more common. No stated cut-off is given here; in the data, active means inhibition above about 30%; inactive means the rest.
SMILES,USP8 block,USP28 block,USP30 block,USP17 inh
CC(C)CNC(=O)C1Cn2ccnc2C2(CCN(C(=O)Nc3ccc(F)cc3)CC2)O1 (stereo not given),–,–,–,–
CCCCCCCC(=O)c1c(O)cc(O)cc1CC(=O)O,–,–,–,–
CC(=O)Nc1ccc(OCC(=O)N2CCN(c3ccccc3)CC2)nc1,–,–,–,–
Cc1nc(NC(=O)c2nnn(-c3ccc(F)cc3)n2)sc1C,–,–,–,40
CCOc1ccc(CCNC(=O)c2cc3c(s2)CS(=O)(=O)C3)cc1OCC,–,39,–,·
Cc1nc(-c2cccc(N3CC(C(=O)NC4CCCC4)CC3=O)c2)no1 (stereo not given),–,–,–,–
Cc1ccnc(Nc2nc(C)c(C(=O)NC3CCCC3)s2)c1,–,–,–,31.3
O=c1oc2ccccc2c(NCc2ccc3c(c2)OCO3)c1CN1CCCC1,–,–,–,31
CCC(=O)c1cn(CC(=O)NCCOc2ccc(Cl)cc2)c2ccccc12,–,–,–,–
CCn1c(COc2ccccc2OC)nnc1SCc1ccccc1,–,–,–,–
COc1ccc(C(=O)COC(=O)/C=C/c2ccc(S(=O)(=O)Nc3cccc(S(N)(=O)=O)c3)cc2)cc1,–,43.4,–,–
COc1cc(NC(=O)c2ccc(Cl)cc2)c(OC)cc1NC(=O)CN1CCOCC1,–,–,–,–
COc1ccc(NC(=O)C2=Cc3ccccc3OC2)cc1,–,–,34,–
Cc1nc2sccn2c1-c1csc(N)n1,–,–,–,–
CC(C)Cn1c(N2CCNCC2)nc2c1c(=O)[nH]c(=O)n2C,–,–,47,–
COc1ccc(Br)cc1CNC(=O)C1CCCN(c2nnc(N3CCCC3=O)s2)C1 (stereo not given),–,–,–,39.7
Cc1nc(CNC(=O)Cc2ccc(Cl)cc2)cs1,–,–,–,–
CCc1noc(-c2ccn3c(CC(=O)Nc4ccccc4C)nnc3c2)n1,76,–,–,–
O=C(COC(=O)c1cccc([N+](=O)[O-])c1)Nc1cccc(Oc2ccccc2)c1,–,–,32,–
O=C(CSc1nnc(-c2cnccn2)n1Cc1ccco1)Nc1cccc(F)c1,–,–,–,–
CSc1ccc(C(O)c2ncc(-c3cccc4ccccc34)[nH]2)cc1 (stereo not given),–,–,–,–
Cc1ccc(NC(=O)c2cc(-c3ccccn3)nc3c(Cl)cccc23)nc1,63,–,–,–
CN(C)c1ccc(CN2CCOC[C@H]2c2ncc(-c3cccnc3)[nH]2)cc1,33,–,–,–
O=c1[nH]c(=O)n(-c2ccccc2F)c2c1CN(CCc1ccccc1)CN2,–,–,–,–
CCOc1ccc(-c2nc(Cn3nnc(C(=O)Nc4ccccc4C)c3C)c(C)o2)cc1,–,–,43,·
SMILES,USP8 block,USP28 block,USP30 block,USP17 inh
NS(=O)(=O)c1cccc(NS(=O)(=O)c2ccc(/C=C/C(=O)OCC(=O)c3ccc(Br)cc3)cc2)c1,–,58.9,–,–
COc1ccc(-n2c(SCC(=O)c3ccccc3)nnc2-c2cccnc2)cc1,–,–,–,–
N#Cc1ccc(-c2nc3c(C#N)c(-c4ccc5c(c4)OCO5)ccn3n2)cc1,–,–,–,–
Cc1ccc(NC(=O)c2cc(-c3ccncc3)n[nH]2)c(C)c1,–,–,–,–
Cc1nccn1Cc1noc(C2CCCCC2)n1,–,–,–,–
COc1ccc(OC)c(NC(=O)Cn2c(=O)n(C3CCCCC3)c(=O)c3ccccc32)c1,–,–,–,–
COc1cc(NC(=O)c2cccc(C#N)c2)c(OC)cc1NC(=O)c1ccccc1,–,–,–,–
CC1=C(C)C(c2c(-c3ccc(C)cc3)[nH]c3ccccc23)N(C(C)(C)C)C1=O (stereo not given),90.2,–,–,94.1
COc1ccc(NC(=O)CS(=O)(=O)c2[nH]c(-c3ccc(C)cc3)nc2-c2ccccc2)cc1Cl,–,–,60,–
O=C1CC(c2ccccc2)N(c2nc3ccccc3o2)CCN1 (stereo not given),–,–,–,–
Cc1ccc(NC(=O)CSc2nc3ncc(Br)cc3[nH]2)cc1C,–,·,·,60
Cn1c(=O)[nH]c(=O)c2c1nc(N1CCN(C(c3ccccc3)c3ccccc3)CC1)n2CCSc1ncccn1,–,–,30,–
Cc1c(C)n(-c2ccccc2)c2ncn(CC(=O)NCc3ccc(N(C)C)cc3)c(=O)c12,–,–,–,–
CCOc1ccccc1CN1CCC[C@@H](Cn2nnc(-c3ccncc3)n2)C1,–,–,31.5,–
COc1ccc(CNC(=O)CN2CCN(Cc3ccccc3C)C2=O)cc1,–,–,–,–
O=C(Cn1c(=O)n(Cc2ccncc2)c(=O)c2ncccc21)Nc1ccccc1,–,–,–,–
Cc1cccc(CNC(=O)c2ccc(-c3nnc(-c4cccc(C)c4)o3)cc2)c1,–,–,–,81.6
Cc1ccc(NC(=O)c2ccc3c(c2)N(S(C)(=O)=O)CC3)cc1,–,50,–,51
c1cc(C2COCCN2Cc2ccnc(N3CCCC3)n2)[nH]n1 (stereo not given),–,–,–,–
COc1ccc(/C=C2\CSc3sccc3C2=O)cc1,–,50,–,–
COc1ccc(CSc2nnc(-c3ccccn3)n2-c2ccc(OC)cc2)cc1,–,–,38,–
Cc1ccc(-n2nnc3c(=O)n(CC(=O)Nc4cc(C)on4)cnc32)cc1,–,–,–,31.6
CC(=O)c1ccc(NC(=O)COc2coc(CN3CCc4ccccc4C3)cc2=O)cc1,–,–,–,46
COc1ccc(C)cc1NC(=O)Cc1csc(NC(=O)c2ccc(=O)[nH]c2)n1,82,–,–,71
Cc1cc(=O)n(CC(=O)NCc2ccccc2F)c2c1c(C)nn2-c1ccccc1,–,–,33,62
SMILES,USP8 block,USP28 block,USP30 block,USP17 inh
CC(Cc1ccco1)NC(=O)c1cccc(NC(=O)c2nnc(C3CC3)s2)c1 (stereo not given),–,–,–,31
Cc1cccc(N2CCN(CCNC(=O)c3cc4c(s3)CS(=O)(=O)C4)CC2)c1C,–,40,–,–
CC(C)c1noc(-c2ccnc(-n3cnc(C(=O)NC4CC4)c3)c2)n1,–,–,–,–
COc1ccc(CCNS(=O)(=O)c2ccc(F)c(C(=O)Nc3ccc(Cl)cc3C(F)(F)F)c2)cc1OC,–,–,61,71
O=C(O)c1ccc(NC(=O)[C@H](Cc2ccc(O)cc2)NC(=O)c2ccccc2)cc1,–,·,·,–
O=C(Nc1ccc2c(c1)OCO2)c1ccc(CN2CCc3ccccc3C2)cc1,–,31,–,–
CC(C)(C)c1nn(-c2ccccc2)c2[nH]c(=O)c(CNCc3ccco3)cc12,38.9,–,–,–
Cc1c(NC(=O)/C=C/c2cccc(Cl)c2Cl)cccc1-n1cnnn1,80.4,–,43.3,–
O=C(c1cc(C2CC2)[nH]n1)N1CCN(CCOc2ccc(Cl)cc2)CC1,–,–,–,–
COc1ccccc1OC(C)C(=O)Nc1cccc2ccc(C)nc12 (stereo not given),–,–,–,–

# Screening results deposited in PubChem by Buhrlage Lab, Dana-Farber Cancer Institute and Novartis Institutes for BioMedical Research (Cambridge, Mass).
